# Bioassay records: PubChem, several laboratories
# Only some compounds are listed: those with a hit (about 3.1% of all), similar ones and a draw of the others.
# PAX8 reporter: lowers PAX8-driven luciferase in RMG-I cells; RMG-I TPO-luciferase reporter, SteadyGlo, 24 h; inhibition, % at 12.6 µM; 1.2% of 360,000 active; AID 652154;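 active = mean replicate inhibition at least 60% with every replicate also reaching 60%; inconclusive = only one of the two criteria is met; inactive = mean below 60% and not all replicates reaching 60%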;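 also: luciferase light reporting Pax8 driven TPO promoter activity; plate controls were median of neutral control wells for no effect and mitoxantrone controls for full effect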
# EWS-Fli inh: EWS/Fli transcriptional activity inhibition. A673 NR0B1-luciferase reporter, viability-normalised. inhibition, % at 12.6 µM. 0.67% of 350,000 active;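 active = mean inhibition of at least 50% after viability correction, with every replicate also passing that limit; inconclusive = mean reaches 50% but only one of two replicates passes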;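 also: firefly luciferase signal divided by Alamar Blue viability fluorescence both relative to DMSO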
# TWEAK Fn14 block: TWEAK-Fn14 signaling inhibition; 2% of 360,000 active; inhibition, % at 10 µM; TWEAK-stimulated Fn14 reporter cells, luciferase luminescence, 8 h; AID 1159606; in the data active = inhibition above about 50%
# LGR2 antag: inhibitors of bursicon-induced Drosophila LGR2 receptor cAMP signaling. HEK293 LGR2, CRE-luciferase, bursicon-stimulated, 4 h. inhibition, % at 9.99 µM. 0.35% of 380,000 active;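 active = drop in luminescence signal, shown as inhibition above about 50% in the replicate tests, limit read from the data, passing the limit was not always enough; inconclusive = probably only some replicates passing the limit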;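 also: agonist challenge used bursicon conditioned medium at about half maximal strength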
# LMP1 NFkB inh: reduces LMP1-driven NF-kappaB luciferase signal. LMP1-induced NF-kappaB luciferase reporter cells, luminescence. inhibition, % at 12.5 µM. 0.69% of 350,000 active. AID 504558; in the data active = inhibition above about 41%; inconclusive = no clear call, values can overlap the other calls;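 also: 0% = neutral control wells and 100% = reference inhibitor control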
# TROY signal inh: TROY signaling inhibition. Q293 LMP1-TROYcd NF-kB luciferase reporter, 4 h. inhibition, % at 10 µM. 0.98% of 360,000 active. AID 1347056;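 active = compounds whose plate-normalised and pattern-corrected inhibition of the luciferase reporter signal at the single screening dose is 50% or more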
# An asterisk follows results filed as active; u = inconclusive; x = no result given.
SMILES,PAX8 reporter,EWS-Fli inh,TWEAK Fn14 block,LGR2 antag,LMP1 NFkB inh,TROY signal inh
O=C1OC(c2ccccc2)(c2cc(Br)c(O)c(Br)c2)c2ccccc21 (stereo not drawn),-5,7,33,-22,-10,53*
CN1C(=O)c2cc(NC(=O)c3cccc(Cl)c3)ccc2OC[C@H]2O[C@@H](CC(=O)NC3CCCCC3)CC[C@@H]21,x,1,x,0,x,x
Cc1ccc(/C=C2\CCOC2=O)cc1,-24,-30,-1,-7,9,-3
CCN(CC)c1ccc(/C=N/NC(=O)c2nnn(-c3nonc3N)c2C(C)C)c(O)c1,85*,x,-10,24,64*,11
Cc1ccccc1NC(=O)c1c([N+](=O)[O-])c(C(C)(C)C)nn1C,1,1,7,0,55*,9
C[C@@H]1CN([C@@H](C)CO)C(=O)c2cccc(NS(=O)(=O)c3ccccc3)c2O[C@H]1CN(C)C(=O)NC1CCCCC1,-2,6,x,4,x,x
Cc1csc2nc(CNC(=O)c3cccc(C(F)(F)F)c3)cn12,x,x,97*,x,-2,x
CO[C@@H]1CN(C)C(=O)c2ccc(NS(=O)(=O)CC(F)(F)F)cc2OC[C@@H](C)N(C(=O)c2ccc3c(c2)OCO3)C[C@@H]1C,-16,-14,x,12,x,x
COc1ccc(S(=O)(=O)Nc2ccc3c(c2)C(=O)N([C@@H](C)CO)C[C@H](C)[C@@H](CN(C)C(=O)Nc2ccc(F)cc2)OCCCC[C@H](C)O3)cc1,85*,-4,x,-19,x,x
C[C@H]1CN([C@@H](C)CO)C(=O)Cc2cc(NC(=O)CCC(F)(F)F)ccc2O[C@@H]1CN(C)Cc1ccc(C(=O)Nc2ccccc2N)cc1,24,-2,x,-2,x,x
CN1[C@@H]2Cn3c(ccc(-c4ccccc4)c3=O)[C@H]1[C@@H](C(=O)NC1CCCCC1)[C@@H]2CO,89*,8,x,-4,x,x
Cc1csc(NC(=O)c2cc3c(s2)CCCC3)n1,x,x,71*,x,8,35
CCc1nnc(NC(=O)c2nc(S(=O)(=O)Cc3ccccc3)ncc2Cl)s1,24,x,97*,3,31,33
CCCCCCCn1ccc(=N)cc1,x,x,38,x,93*,46
Nc1nc(SCc2ccccc2)c2[nH]cnc2n1,1,1,9,-11,4,7
CCC(=O)N1[C@@H]2c3ccc(-c4cccnc4)c(=O)n3C[C@H]1[C@H](CO)[C@H]2C(=O)NC1CCC1,3,0,x,-6,x,x
O=C(NCc1ccc(F)cc1)C(c1ccccc1)c1ccccc1,-9,5,54*,7,2,1
CC[C@H](C)C1OC(=O)[C@@H](C)[C@@H](CC)NC(=O)[C@H](C)N(C)C(=O)C(C)(C)C(=O)C(C)NC(=O)[C@H](Cc2ccc(OC)cc2)N(C)C(=O)[C@H](C(C)C)N(C)C(=O)CNC(=O)[C@H](CC(C)C)N(C)C(=O)CNC1=O (stereo partly drawn),x,x,12,x,x,54*
C[C@@H]1CCCCO[C@@H](CN(C)Cc2ccc3c(c2)OCO3)[C@H](C)CN([C@@H](C)CO)C(=O)c2cc(NS(=O)(=O)c3ccc(Cl)cc3)ccc2O1,1,1,x,-24,x,x
Cc1noc(C)c1S(=O)(=O)Nc1ccc2c(c1)C(=O)N([C@H](C)CO)C[C@@H](C)[C@H](CN(C)S(=O)(=O)c1cn(C)cn1)OCCCC[C@@H](C)O2,-2,-8,x,-14,x,x
C[C@@H]1CCCCO[C@@H](CN(C)C(=O)c2ccccc2)[C@@H](C)CN([C@H](C)CO)C(=O)c2cc(NC(=O)Nc3ccc(C(F)(F)F)cc3)ccc2O1,15,-13,x,6,x,x
COc1ccc(CN2[C@H](CO)[C@H]3c4ccccc4NC[C@H]32)cc1,96*,48,x,29,x,x
COc1ccc(OC)c(NC(=O)COC(=O)c2c3c(nc4ccccc24)CCCC3)c1,x,17,55*,71*,31,29
O=C(CN1C(=O)c2ccccc2C1=O)Nc1ccc(-c2nc3ccccc3o2)cc1,x,x,72*,x,-3,x
CS(=O)(=O)N(CCc1ccccc1)CC(=O)N1CCN(c2ccccc2)CC1,x,x,3,x,-10,5
SMILES,PAX8 reporter,EWS-Fli inh,TWEAK Fn14 block,LGR2 antag,LMP1 NFkB inh,TROY signal inh
COc1ccc(NC(=O)c2cc3cccc(OC)c3oc2=Nc2ccc(C(=O)O)cc2)cc1OC,-43,-52,83*,-1,-11,46
CC(=O)Nc1ccc(SCC(=O)c2cc(C)n(Cc3cccs3)c2C)cc1,28,x,93*,x,23,38
O=C(Cc1cccs1)NCCSc1c(-c2ccc(Cl)cc2)[nH]c2ccccc12,48,11,81*,16,3,51*
O=C(C[C@H]1C=C[C@H](NC(=O)Nc2ccc3c(c2)OCO3)[C@@H](CO)O1)NCc1ccc(Cl)cc1,2,-3,x,6,x,x
COc1ccc(NC(=O)c2nc(C)c(C3(C)CC(c4cccnc4)=NO3)s2)cc1 (stereo not drawn),26,68*,4,6,9,28
CC(C)c1ccc(C2c3[nH]c4ccccc4c3C[C@H]3C(=O)N(c4ccccc4C(=O)N4CCC[C@@H]4C(=O)O)C(=O)N23)cc1 (stereo partly drawn),x,-4,34,-12,4,66*
COCCNC(=O)/C(C#N)=C/c1ccc(O)cc1,3,-4,-28,11,-6,-19
CN(C)CC(=O)N1[C@H](C#N)[C@H](c2ccccc2-c2ccc(C(=O)N(C)C)cc2)[C@@H]1CO,x,14,x,24,x,x
O=C1C=C(O)C(n2cncn2)C(c2cc(F)ccc2F)C1 (stereo not drawn),7,0,-11,15,-1,-9
COc1cc(NC(=O)c2cccc3c(-c4cnn(C)c4)coc23)cc(OC)c1OC,-4,-5,44,73*,x,16
CC(C)N(C(=O)[C@H]1C[C@H](CC(=O)NCCCN(C)C)C(=O)N2CCc3c([nH]c4ccc(Cl)cc34)[C@]12C)C(C)C,22,5,3,16,6,-1
COc1ccc(NC(=S)/N=C(\N)Nc2nc(C)c3ccc(C)cc3n2)cc1,18,12,1,-2,9,14
N=c1c(C(=O)NCC2CCCO2)cc2c(=O)n3ccccc3nc2n1Cc1ccco1 (stereo not drawn),9,4,20,-2,6,0
O=C(Nc1ccc(Cl)cc1)Nc1cccc2nsnc12,-130,-89,56*,-93,-19,29
COc1ccc(Cl)cc1NC(=O)CN(C)S(=O)(=O)c1cccs1,2,-1,-4,-3,47*,-18
O=C(NC(Cc1c[nH]c2ccccc12)C(=O)Nc1ccc(F)c([N+](=O)[O-])c1)c1cccs1 (stereo not drawn),26,x,-9,17,50*,-20
COC(=O)[C@]12CCCCC=C1N(CCc1ccc(OC)c(OC)c1)C(=O)[C@H](CC(=O)NCc1cccc3ccccc13)C2,18,13,x,27,x,x
